# Screening results from PubChem BioAssay.
# A selection: hits, their analogues and other compounds. The true share with any hit is near 7.1%.
# IL1B secr inh: blocks inflammasome-driven IL-1 beta release. THP-1 LPS/ATP IL-1B secretion, AlphaLISA, 16 h; active compounds read low. activity change, % at 57.5 µM. actives 4.7% (n = 360,000); in the data active = activity change below about -50%; inconclusive = mostly about -30% to -49%; also: % is scaled to controls: 0 for no effect and ±100 for the full control effect
#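 THP-1 cells pretreated 1 hr with compounds (up to 57.5 uM final), then stimulated with LPS (250 ng/mL final) plus ATP (1.25 mM final); secreted IL-1B measured by AlphaLISA after 16 hr, decreased signal indicating inhibition.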
# SW480 rereplic: induces DNA re-replication in SW480 colon adenocarcinoma cells; Potency, µM (top dose mostly 46.1 µM), for the others: at the highest dose re-replication activation, actives largely listed as activators; actives 1.8% (n = 340,000); SW480 DNA re-replication, Hoechst DNA content imaging, 48 h; also: potency is read from the fitted curve at half-maximal effect; % of control where 0% means no effect; nearly all actives have a fitted effect of over 55% in size
#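 Readout is total intensity of Hoechst-stained nuclei, excited at 405 nm and collected at 500-530 nm. Compound treatment lasted 48 hr at 37 C in 5% CO2 before staining.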
# S2 tox: cell viability loss in ATXN counter-screen; actives 0.49% (n = 400,000); Potency, µM (series often up to 56.7 µM), usual class: cytotoxic; S2 cells (HEK-293 line with an ATXN2-luciferase reporter) viability, CellTiter-Fluor protease fluorescence, 24 h; also: potency is read from the fitted curve at half-maximal effect; nearly all actives have a fitted effect of over 40% in size
# MCF10A rerep: DNA re-replication induction in MCF 10a cells | AID 624296 | MCF 10A DNA re-replication, Hoechst nuclear intensity, 48 h | Potency, µM (doses to about 46.1 µM), without a hit: at the highest dose activity, positive = re-replication, actives largely listed as activators | actives 2.9% (n = 350,000); also: potency is read from the fitted curve at half-maximal effect; % of control where 0% means no effect; nearly all actives have a fitted effect of over 50% in size
# ATXN2 expr inh: inhibitors of ATXN2 expression | AID 1745845 | actives 0.72% (n = 360,000) | HEK-293 ATXN2-luciferase reporter, luminescence, 24 h | Potency, µM (highest dose often 57 µM), without a hit: at the highest dose activity change, negative = inhibition, usual class: inhibitors; also: potency is read from the fitted curve at half-maximal effect; % is scaled to controls: 0 for no effect and ±100 for the full control effect; nearly all actives have a fitted effect of over 55% in size
#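 qHTS (up to 57 uM final) was run with 24 h compound exposure of reporter cells at 37 °C. Each well was multiplexed: SteadyGlo luminescence measured ATXN2-luciferase expression after a fluorogenic Gly-Phe-AFC viability readout (25 uM final).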
# PINK1 modulator: modulators of PINK1 expression | PINK1 immunofluorescence, high-content cytometry, 24 h | actives 0.2% (n = 410,000) | AID 624263 | Potency, µM (top dose mostly 76.6 µM), for the others: at the top dose activation (PINK1 increase), usual class: activators; active = well fitted activation curve with a large enough effect; inconclusive = small, poorly fitted or top-dose-only effect; cell line not stated here; also: potency is read from the fitted curve at half-maximal effect; % of control where 0% means no effect; nearly all actives have a fitted effect of over 65% in size
#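 Stable cell line, 250 cells/well, 12 h attachment; compounds pinned at 5 concentrations, 24 h; CCCP control. Fixed with nuclear dye, primary antibodies 12 h at 10 degrees C, secondary plus cell stain; laser-scanning cytometer read.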
# * marks the source's active call; other numbers are inactive results; i = inactive; ? = inconclusive; . = no result shown; ! = repeats disagree; [ ] = remark or other dose. Unless noted, calls follow the shape of the dose curve; as a rule, active = well fitted curve in the direction sought with a large enough effect; inconclusive = small, poorly fitted or top-dose-only effect, or another doubt; inactive = no such curve, though single readings can be large; an effect the other way counts as inactive or inconclusive.
SMILES,IL1B secr inh,SW480 rereplic,S2 tox,MCF10A rerep,ATXN2 expr inh,PINK1 modulator
COc1ccccc1/C=C1\SC(=S)N(CCC(=O)Nc2cccc(O)c2)C1=O,-25,-24%,?,10µM*,?,1%
O=C1C(=Cc2ccccc2[N+](=O)[O-])Cc2ccccc21,-103*,.,?,.,.,2%
Cc1ccc(/C=N/n2cnc3sc4c(c3c2=O)CCCC4)o1,-58*,?,i,?,14%,.
COc1cc(NC(=O)CCc2c(C)nc3c(-c4ccc(F)cc4)c(C)nn3c2C)cc(OC)c1OC,.,.,i,.,-11%,6%
O=C(NCc1ccco1)/C(=C/c1cccc(C(F)(F)F)c1)c1nc2ccccc2[nH]1,-115*,?,?,23µM*,?,-1%
CC(=O)c1ccc(OC(=O)/C=C/c2ccccc2)cc1,-5,1%,?,0%,.,2%
Cc1cccc(-n2ncc3c(N4CCCc5ccccc54)ncnc32)c1,13,21µM*,i,12µM*,51%,?
COc1cccc(NC(=O)CN(C)C(=O)c2cc(-c3ccccc3)nc3ccc(C)cc23)c1,-5,?,i,?,-8%,4%
COc1ccc(OC)c(NC(=O)CN2CCCN(Cc3ccccc3Cl)S2(=O)=O)c1,.,.,.,.,.,1%
Cc1ccc(NC(=O)c2sc(C)nc2C)c(C)c1,-11,4%,i,10%,44%,0%
Cc1cc(/C=C2/C(=N)N3C(c4ccccc4)=CSC3=NC2=O)c(C)n1-c1ccccc1,26,0%,.,?,24%,-1%
Brc1cccc(-c2nnn3c2nc(NCc2ccc4c(c2)OCO4)c2ccccc23)c1,.,.,i,.,35%,0%
C(=C\c1ccnc2ccccc12)/c1cccnc1,.,.,.,.,.,0%
Cc1ccc(CNC(=O)CSC2=Nc3ccccc3N=C(c3ccc(F)cc3)C2)cc1,.,.,i,.,1%,7%
CCOC(=O)c1[nH]c(C)c(C(=O)Nc2ccc(C)c(F)c2)c1C,40,12µM*,i,12µM*,-8%,20%[38.3 µM]
C=C1C(=O)OC2CC1C(O)CC(C)=CCCC(C)=CC(O)CC2C (stereo unspecified),-103*,?,.,1.3µM*,?,-5%
Cc1ccc2c(c1)C(=O)C(=O)N2Cc1ccc(OCCC(C)C)cc1,.,.,.,.,.,2%
CN(C)CCCN1C(=O)c2cccc3c([N+](=O)[O-])ccc(c23)C1=O,-51*,5.8µM*,.,5.8µM*,?,4%
Oc1cc2c(cc1CN1CCc3ccccc3C1)OCO2,-22,-4%,i,0%,2%,0%
CCCN(CCC)CC(O)Cn1cc(/C=C/C(=O)c2ccc(OC)cc2)c2ccccc21 (stereo unspecified),.,.,.,.,.,-2%
CCN(CC)S(=O)(=O)c1ccc(NC(=O)c2cccs2)cc1,-52*,-4%,i,7%,-18%[11.3 µM],0%
CCN1CCN(c2ccc(S(=O)(=O)N3CCOCC3)cc2NC(=O)c2cc(Cl)nc3ccccc23)CC1,-17,0%,i,3%,4%,-1%
CCCCCCCCCC[N+](C)(C)CC/C=C1/c2ccccc2Sc2ccc(Cl)cc21,-30,-4%,7.9µM*,?,.,-1%
O=c1cc(-c2ccccc2Cl)oc2c(NS(=O)(=O)c3cc(Cl)cc(Cl)c3O)ccc(O)c12,2,20%,32µM*,-32%,?,?
COC(=O)c1ccc(NC(=O)CC2C(=O)N(c3ccc(Cl)cc3)C(=O)N2Cc2ccco2)cc1 (stereo unspecified),.,.,.,.,.,6%
SMILES,IL1B secr inh,SW480 rereplic,S2 tox,MCF10A rerep,ATXN2 expr inh,PINK1 modulator
Cc1cccc(-n2nc3c([n+]2[O-])CCc2nonc2-3)c1C,40,3%,?,8%,-6%,-2%
COc1ccc(C2NCCc3cc(OC)c(OC)cc32)cc1OC (stereo unspecified),-3,4%,i,0%,-5%,-1%
CC(=O)NC(c1ccc(Cl)cc1Cl)c1ccc2cccnc2c1O (stereo unspecified),154,11%,?,?,?,4%
Cc1ccc(CN2C(=O)CC(c3ccc(Cl)cc3)c3c(C)nn(-c4nc(C)cc(C)n4)c32)cc1 (stereo unspecified),.,.,.,.,?,6%
CCN(CC)c1ccc(Nc2nc(N3CCOCC3)c3ccccc3n2)cc1,-111*,?,i,?,-35%,-17%[38.3 µM]
COc1ccc(Cl)c2c1[nH]c1nc(SCc3ccccn3)nnc12,-82*,-5%,i,-2%,112%,0%
O=C(NCc1ccccc1)c1cccc(COc2ccccc2Cl)c1,-63*,1%,i,?,1%,1%
Cc1ccc(-c2cc(-c3ccccc3)c(C#N)c(N)n2)o1,0,18µM*,i,18µM*,4%,4%
Cc1ccc(C(=O)/C=C/C(=O)c2ccc(C)cc2)cc1,-71*,-3%,?,3.7µM*,?,-1%
COc1ccc(OC)c(/C=C/c2ccnc3ccccc23)c1,-76*,12µM*,i,5.2µM*,-39%,-7%
COCCNC(=O)c1ccc(C)c(NC(=O)C2=C(C)OCCS2)c1,6,-9%,i,3%,-10%,0%
O=C(c1ccc(Cl)cc1)C1CCCN(Cc2cccn2-c2cccnc2)C1 (stereo unspecified),-56*,14%,i,24%,-31%,1%
CC1=C(/C=C/C(C)=C/C=C/C(C)=C\C(=O)O)C(C)(C)CCC1,17,?,i,1%,3%,1%
O=C(/C=C/c1ccccc1)Nc1ccc(CN2CCOCC2)cc1,0,-7%,i,2%,.,-1%
O=c1[nH]c(/C=C/c2ccccc2F)nc2ccccc12,34,3.7µM*,i,8.2µM*,.,9%
N#C/C(=C\c1ccc(-c2ccc(Br)cc2)o1)C(=O)NCCc1c[nH]c2ccccc12,-61*,?,?,?,-29%[11.3 µM],3%
O=[N+]([O-])/C=C/c1cn(Cc2ccc(Cl)cc2)c2ccccc12,?,?,?,5.8µM*,?,1%
CCNC(=S)N1CCc2cc(OC)c(OC)cc2C1COc1ccc(F)cc1 (stereo unspecified),-61*,-1%,i,-3%,-20%,5%
